Data as given in PubChem BioAssay (NCI).
This is part of a sample that, as a whole, favours compounds with a hit. Of some 83,000 tested, about 20% had one in any assay.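 Compound tested at a single concentration for 48 hours in 96-well plates; a percent growth value below 10 was scored as active.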 Values without a mark were called inactive. Active and inactive are the calls of the source.

Key:
Test in all cases: NCI-60 one-dose screen, 48 h (100 = growth as untreated, 0 = no growth, -100 = all killed)
SK-MEL-2 melanoma = conditions: 10 µM unless noted
EKVX NSCLC = conditions: 10 µM unless noted
SN12C renal = conditions: 10 µM unless noted
UO-31 renal = conditions: 10 µM unless noted
TK-10 renal = conditions: 10 µM unless noted
ACHN renal = conditions: 10 µM unless noted
CAKI-1 renal = conditions: 10 µM
A498 renal = conditions: 10 µM unless noted
MOLT-4 leukemia = conditions: 10 µM unless noted
SR leukemia = conditions: 10 µM unless noted
RPMI-8226 leukemia = conditions: 10 µM unless noted
OVCAR-8 ovarian = conditions: 10 µM unless noted
OVCAR-5 ovarian = conditions: 10 µM unless noted
OVCAR-4 ovarian = conditions: 10 µM unless noted
SK-OV-3 ovarian = conditions: 10 µM unless noted
IGROV1 ovarian = conditions: 10 µM unless noted
HS 578T breast = conditions: 10 µM unless noted
NCI/ADR-RES ovarian = conditions: 10 µM unless noted
CCRF-CEM leukemia = conditions: 10 µM unless noted
OVCAR-3 ovarian = conditions: 10 µM unless noted

SMILES | growth (SK-MEL-2 melanoma) | growth (EKVX NSCLC) | growth (SN12C renal) | growth (UO-31 renal) | growth (TK-10 renal) | growth (ACHN renal) | growth (CAKI-1 renal) | growth (A498 renal) | growth (MOLT-4 leukemia) | growth (SR leukemia) | growth (RPMI-8226 leukemia) | growth (OVCAR-8 ovarian) | growth (OVCAR-5 ovarian) | growth (OVCAR-4 ovarian) | growth (SK-OV-3 ovarian) | growth (IGROV1 ovarian) | growth (HS 578T breast) | growth (NCI/ADR-RES ovarian) | growth (CCRF-CEM leukemia) | growth (OVCAR-3 ovarian)
O=C1Nc2ccc(Br)cc2/C1=N\c1nnc(-c2ccc(Cl)cc2)o1 | 87.6% | 72.5% | 85.7% | 62.3% | 187% | 74.9% | 59% | 69.4% | 36.6% | 10.9% | 62.5% | 82.6% | 98.7% | 86.4% | 73.3% | 55.3% | 83.1% | 36.9% | – | –
COc1ccc(-c2cc(-c3ccc(Cl)cc3)nc3nc(N)nn23)cc1 | 103% | 99.3% | 97.6% | 81% | 93.2% | 96.3% | 83.7% | – | 89% | 93.6% | 108% | 99.1% | 101% | 102% | 119% | 98.2% | 109% | 102% | 95% | 110%
O=c1[nH]c(CCl)nc2c1cnn2-c1ccccc1 | -89.8% (active) | 100% | 99.8% | -20.9% (active) | 154% | 96.7% | 97.6% | – | 104% | 87.1% | 82.5% | 104% | 114% | 111% | 122% | 95.9% | 111% | 106% | 101% | 100%
CC[C@]12C=CCN3CC[C@]4(C(=C(C(=O)OC)C1)Nc1cc5c(cc14)[C@@H]1[C@H](O5)[C@@H](O)[C@@]4(CC)CC(C(=O)OC)=C5Nc6cc(OC)ccc6[C@@]56CCN1[C@@H]46)[C@@H]32 | 32.1% | 19.1% | 16.4% | 11.9% | 14.1% | -42.5% (active) | 2.12% (active) | -65.9% (active) | – | 5.56% (active) | -23.3% (active) | 19.5% | 25.4% | 31.2% | 25% | 6.73% (active) | 11.6% | 12.4% | 5.92% (active) | –
COc1ccc2oc3c4[nH]c5ccccc5c4c4c(c3c2c1)C(=O)N(O)C4=O | 107% | 97.8% | 94.7% | 82.2% | 140% | 97.9% | 80.4% | 75.4% | 116% | – | 91.9% | 102% | 109% | 104% | – | 94.9% | 89.9% | 101% | – | –
c1ccc(-c2c(-c3ccccc3)[n+](Cc3ccc4ccccc4c3)c(-c3ccccc3)n2Cc2ccc3ccccc3c2)cc1 | -67.7% (active) | -90.1% (active) | -91.7% (active) | -95.2% (active) | -81.1% (active) | -95.5% (active) | -93.4% (active) | – | -54.1% (active) | -41.1% (active) | -30.5% (active) | -69.3% (active) | -96.3% (active) | -75% (active) | -92.9% (active) | -76.5% (active) | -50.4% (active) | -65.8% (active) | -21.6% (active) | -87.8% (active)
NC(=O)c1c(NC(=O)c2cccc(OC(F)(F)F)c2)sc2c1CCC(=O)C2 | 105% | 68.7% | 59.5% | 30.1% | 73.3% | 20.2% | 45.7% | 88.3% | 44.4% | 30% | 6.56% (active) | 53% | 62.5% | 13.8% | – | 36.4% | 40.4% | 57.5% | – | 67.2%
C/C(=C(/C)C1CC1CCN(C(=O)c1ccccn1)S(=O)(=O)c1ccc(C)cc1)C1CCCCC1 (stereo not given) | 101% | 77.6% | 98.2% | 86.4% | 105% | 99.3% | 78.9% | 94.6% | 88.2% | 105% | 92.2% | 96.8% | 93.1% | 83.8% | 101% | 103% | 102% | 81.9% | – | 108%
CN(C)CCn1c2ccc(N)cc2c2nc3ccccc3nc21 | 54.6% | 40.6% | 25.6% | 23% | 60.2% | 13.9% | 28.6% | – | 8.1% (active) | 33.3% | 24.6% | 35.7% | 41% | 53.5% | 37.4% | 23.2% | 76.2% | 28.1% | 29.5% | 37%
CC(=O)c1ccc(NC(=O)COc2ccc(C3SCC(=O)N3c3ccc(Br)cc3)cc2)cc1 (stereo not given) | 96.2% | 94.4% | 95.1% | 84.2% | 103% | 97.6% | 89.2% | – | 96.8% | 77% | 89.6% | 97.5% | 102% | 103% | 105% | 89.7% | 100% | 92.6% | 89.9% | 121%
CC1(C)CC[C@]2(C(=O)O)CC[C@]3(C)C(=CCC4[C@@]5(C)C[C@@H](O)[C@@H]6OC(c7cccc([N+](=O)[O-])c7)OC[C@@]6(C)C5CC[C@]43C)C2C1 (stereo not given in full) | 88.5% | 57.6% | 62% | 59.9% | 71.9% | 39.4% | 79.7% | – | 48.2% | 72.7% | 56% | 58.7% | 97.2% | 83.2% | 105% | 74.4% | 94.1% | 39.7% | 44.4% | 81.9%
CCN(CC)CCCC(C)NCC(=O)NC(c1ccc2c(c1)OCO2)c1cc(Cl)c2cccnc2c1O (stereo not given) | 81.4% | 26% | 38.1% | 3.38% (active) | 45.6% | 25.2% | 1.43% (active) | 81.1% | 20.4% | 39.2% | 27.9% | 25.2% | 40.6% | – | 40.6% | 20.9% | 79.7% | 38.6% | – | 10.8%
COc1ccc(C2CC(c3ccc(Nc4nc(NCCO)nc(Nc5ccc(Cl)cc5)n4)cc3)=Nc3c(N)nc(N)nc3N2)cc1 (stereo not given) | 89.5% | 107% | 85.1% | 56.2% | 107% | 90.1% | 61.1% | 42.7% | 3.14% (active) | – | -4.52% (active) | 40% | 121% | – | 112% | 74% | 94.9% | 76% | -17.9% (active) | –
CCOC(=O)c1c(NC(=O)c2ccc(F)cc2F)sc2c1CCC(=O)C2 | 98.3% | 97.7% | 99% | 83.8% | 124% | 95.6% | 80.1% | – | 95.8% | 88% | 106% | 96.9% | 104% | 102% | 104% | 100% | 103% | 96.8% | 98.2% | 113%
O=C(/C=C1\C=CN(CCCCO)c2ccccc21)n1ccc2ccccc21 | 101% | 89.6% | 98.7% | 74.3% | 117% | 93.7% | 85.7% | 117% | 102% | 123% | 109% | 97.3% | 102% | 107% | 97.6% | 89.2% | 98.7% | 105% | – | 111%
Cc1ccc(-n2cc(/C=C/C(=O)c3ccc(S(C)(=O)=O)cc3)c(-c3ccc(S(C)(=O)=O)cc3)n2)cc1 | 107% | 93.2% | 89.7% | 85.5% | 127% | 93.3% | 89.2% | 84.6% | 71.9% | 44% | 92.3% | 97.5% | 98.3% | 109% | 105% | 69.2% | 103% | 64% | – | 75.9%
